# Among all 5,500 compounds or so, about 2,000 (36%) were called active. Another 18% or so got no clear call; they are omitted. The list shows a part of the results. Unmarked numbers belong to inactive results. Rule as the data show it: active = normalized growth mostly below about 0.91 (no sharp cut-off); inconclusive = no clear call, values can overlap the other calls; inactive = mostly above about 0.92.
# Test: chemical genetic growth profiling, strain panel (AID 1159580);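 also: tested at 20 µM; growth read once vehicle control cultures reached saturation at 30 °C; 1 = growth at the plate median or of vehicle wells; lower values mean less growth of the strain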
# Settings: S. cerevisiae deletion strains, growth OD
compound,measurement,setting,value
O=c1c(O)c(-c2ccc(O)c(O)c2)oc2c(O[C@@H]3O[C@H](CO)[C@H](O)[C@@H](O)[C@H]3O)c(O)cc(O)c12,normalized growth,"locus YAL021C, strain ccr4, hits give low values",1.01
same,normalized growth,"locus YAL026C, strain drs2, hits give low values",1.03
same,normalized growth,"locus YAL030W, strain snc1, hits give low values",1.01
same,normalized growth,"locus YBL061C, strain skt5, hits give low values",1.01
same,normalized growth,"locus YBR009C, strain hhf1, hits give low values",1.02
same,normalized growth,"locus YBR023C, strain chs3, hits give low values",1.03
same,normalized growth,"locus YBR171W, strain sec66, hits give low values",1.02
same,normalized growth,"locus YBR231C, strain swc5, hits give low values",1.01
same,normalized growth,"locus YBR279W, strain paf1, hits give low values",1.01
same,normalized growth,"locus YCL011C, strain gbp2, hits give low values",1.03
same,normalized growth,"locus YCL016C, strain dcc1, hits give low values",1.02
same,normalized growth,"locus YCL061C, strain MRC1, hits give low values",1
same,normalized growth,"locus YCL069W, strain vba3, hits give low values",1.03
same,normalized growth,"locus YCR088W, strain abp1, hits give low values",1
same,normalized growth,"locus YDL005C, strain med2, hits give low values",1
same,normalized growth,"locus YDL040C, strain nat1, hits give low values",1.01
same,normalized growth,"locus YDR001C, strain nth1, hits give low values",1.02
same,normalized growth,"locus YDR069C, strain doa4, hits give low values",1.03
same,normalized growth,"locus YDR137W, strain rgp1, hits give low values",0.988
same,normalized growth,"locus YDR159W, strain sac3, hits give low values",0.997
same,normalized growth,"locus YDR195W, strain ref2",0.965
same,normalized growth,"locus YDR297W, strain sur2, hits give low values",1.03
same,normalized growth,"locus YDR334W, strain swr1, hits give low values",1.02
same,normalized growth,"locus YDR335W, strain msn5, hits give low values",1.02
same,normalized growth,"locus YDR392W, strain spt3, hits give low values",0.978
same,normalized growth,"locus YEL003W, strain gim4, hits give low values",1.02
same,normalized growth,"locus YEL037C, strain rad23, hits give low values",1.01
same,normalized growth,"locus YEL061C, strain CIN8 (second series), hits give low values",1.03
same,normalized growth,"locus YER015W, strain faa2, hits give low values",1
same,normalized growth,"locus YER016W, strain bim1, hits give low values",1.01
same,normalized growth,"locus YER111C, strain swi4, hits give low values",1.01
same,normalized growth,"locus YER155C, strain BEM2 (second series), hits give low values",1.04
same,normalized growth,"locus YFR010W, strain ubp6, hits give low values",1.01
same,normalized growth,"locus YGL167C, strain pmr1, hits give low values",1.02
same,normalized growth,"locus YGL173C, strain kem1, hits give low values",1.02
same,normalized growth,"locus YGL227W, strain vid30, hits give low values",0.999
same,normalized growth,"locus YGL240W, strain doc1, hits give low values",1.01
same,normalized growth,"locus YGL253W, strain hxk2, hits give low values",1.02
same,normalized growth,"locus YHR013C, strain ard1, hits give low values",1.02
same,normalized growth,"locus YHR027C, strain rpn1, hits give low values",0.998
same,normalized growth,"locus YHR030C, strain SLT2, hits give low values",0.895
same,normalized growth,"locus YHR079C, strain IRE1, hits give low values",0.886
same,normalized growth,"locus YHR142W, strain chs7, hits give low values",1.04
same,normalized growth,"locus YJL092W, strain hpr5, hits give low values",1.01
same,normalized growth,"locus YJL095W, strain BCK1 (second series), hits give low values",1.01
same,normalized growth,"locus YJL095W, strain BCK1, hits give low values",0.895
same,normalized growth,"locus YJL115W, strain asf1, hits give low values",1
same,normalized growth,"locus YJL129C, strain trk1, hits give low values",1
same,normalized growth,"locus YJL154C, strain vps35, hits give low values",1.02
same,normalized growth,"locus YJL164C, strain tpk1, hits give low values",1.03
same,normalized growth,"locus YJL166W, strain qcr8, hits give low values",1.04
same,normalized growth,"locus YJL187C, strain SWE1, hits give low values",1.03
same,normalized growth,"locus YJR066W, strain TOR1, hits give low values",0.914
same,normalized growth,"locus YKL160W, strain elf1, hits give low values",1
same,normalized growth,"locus YKR026C, strain gcn3, hits give low values",1.01
same,normalized growth,"locus YKR091W, strain srl3, hits give low values",1.02
same,normalized growth,"locus YLL001W, strain dnm1, hits give low values",0.989
same,normalized growth,"locus YLL026W, hits give low values",1.01
same,normalized growth,"locus YLL041C, strain sdh2, hits give low values",1.02
same,normalized growth,"locus YLR027C, strain aat2, hits give low values",1.03
same,normalized growth,"locus YLR113W, strain HOG1, hits give low values",0.834 (active)
same,normalized growth,"locus YLR221C, strain rsa3, hits give low values",1
same,normalized growth,"locus YLR258W, strain gsy2, hits give low values",1.01
same,normalized growth,"locus YLR262C, strain YPT6 (second series), hits give low values",1.06
same,normalized growth,"locus YLR320W, strain mms22, hits give low values",1.01
same,normalized growth,"locus YLR342W, strain FKS1, hits give low values",1.02
same,normalized growth,"locus YLR357W, strain rsc2, hits give low values",0.988
same,normalized growth,"locus YLR370C, strain arc18, hits give low values",1.02
same,normalized growth,"locus YLR384C, strain iki3, hits give low values",1
same,normalized growth,"locus YML120C, strain ndi1, hits give low values",1.01
same,normalized growth,"locus YMR058W, strain fet3, hits give low values",1.01
same,normalized growth,"locus YMR125W, strain sto1, hits give low values",1
same,normalized growth,"locus YMR129W, hits give low values",1.01
same,normalized growth,"locus YMR205C, strain PFK2, hits give low values",1.02
same,normalized growth,"locus YMR231W, strain pep5, hits give low values",1
same,normalized growth,"locus YNL071W, strain lat1, hits give low values",1.03
same,normalized growth,"locus YNL183C, strain NPR1, hits give low values",0.913
same,normalized growth,"locus YNL209W, strain ssb2, hits give low values",1.02
same,normalized growth,"locus YNL248C, strain rpa49, hits give low values",0.988
same,normalized growth,"locus YNL322C, strain KRE1 (second series), hits give low values",1
same,normalized growth,"locus YNR049C, strain mso1, hits give low values",1.02
same,normalized growth,"locus YOR001W, strain rrp6, hits give low values",1.01
same,normalized growth,"locus YOR070C, strain gyp1, hits give low values",1.01
same,normalized growth,"locus YOR080W, strain dia2, hits give low values",1.01
same,normalized growth,"locus YOR083W, strain WHI5, hits give low values",1.03
same,normalized growth,"locus YOR106W, strain vam3, hits give low values",1.01
same,normalized growth,"locus YOR231W, strain MKK1, hits give low values",0.91
same,normalized growth,"locus YOR265W, strain rbl2, hits give low values",1.04
same,normalized growth,"locus YOR270C, strain vph1, hits give low values",1.11
same,normalized growth,"locus YOR290C, strain snf2, hits give low values",1.03
same,normalized growth,"locus YPL051W, strain arl3, hits give low values",1.01
same,normalized growth,"locus YPL078C, strain atp4, hits give low values",1.01
same,normalized growth,"locus YPL106C, strain sse1, hits give low values",0.971
same,normalized growth,"locus YPL240C, strain hsp82, hits give low values",1.02
same,normalized growth,"locus YPL256C, strain CLN2, hits give low values",0.868
